# Data taken from PubChem BioAssay.
# A number with no mark means an inactive call. For some assays here: Measured potencies and affinities stand elsewhere. Activity calls are given as the source filed them. Unless noted, the rule behind the calls is not given here. Residues, ends and D or L forms follow the SMILES beside them. *: point of attachment. Octanoyl = CCCCCCCC(=O)*
# What was measured:
# [1] = antimalarial activity against Dd2 strain (AID 2302;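 active = growth inhibition above 50% at the single 2 µM test dose, taken to imply half-maximal potency below 2 µM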;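 note: 0% = DMSO untreated growth and 100% = chloroquine plus artemisinin killed control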); settings: P. falciparum Dd2 in RBCs, LDH growth readout, 72 h; at 2 µM; active compounds read high
# [2] = HepG2 cytotoxicity, primary screen, cytotoxicity control for P. falciparum antimalarial project, cell-based, ATP luminescence (AID 2303;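 active = inhibition above 50%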;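 note: 0% = DMSO wells and 100% = digitonin-killed cells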); settings: HepG2 viability, 24-48 h, at 10 µM, active compounds read high
# [3] = biological target: L-lactate dehydrogenase (Plasmodium falciparum (isolate CDC / Honduras)) (UniProt Q27743); test: PfLDH activity inhibition – cell lysate, 3D7 strain, counter-screen for P. falciparum growth inhibition project (AID 2304);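 note: 0% = vehicle and 100% = reference inhibitor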; settings: P. falciparum 3D7 crude extract, LDH APAD/NBT absorbance; at 2 µM; active compounds read high
# Chain of L-lactate dehydrogenase (Plasmodium falciparum (isolate CDC / Honduras)) (Q27743 whole entry, looked up): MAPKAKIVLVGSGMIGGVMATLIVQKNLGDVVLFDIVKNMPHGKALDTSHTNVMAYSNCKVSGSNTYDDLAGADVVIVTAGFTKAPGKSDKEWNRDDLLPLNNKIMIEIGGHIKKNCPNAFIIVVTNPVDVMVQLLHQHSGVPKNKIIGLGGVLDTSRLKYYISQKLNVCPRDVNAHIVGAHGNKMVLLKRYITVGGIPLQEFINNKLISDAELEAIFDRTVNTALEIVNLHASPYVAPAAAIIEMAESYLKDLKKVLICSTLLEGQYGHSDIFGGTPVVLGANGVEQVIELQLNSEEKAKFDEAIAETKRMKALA
# [4] = inhibition of 3D7 malaria parasite growth – strain 3D7 (AID 2306);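 note: 0% = DMSO wells and 100% = chloroquine plus artemisinin control wells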; settings: P. falciparum 3D7 erythrocytic growth, LDH absorbance, 72 h; at 2 µM; active compounds read high
# [5] = biological target: Calcium-dependent protein kinase 1 (Plasmodium falciparum (isolate 3D7)) (UniProt P62344); test: PfCDPK1 kinase inhibitors, biochemical, TCAMS library (AID 1159585; cut-off not given, nearly all actives have IC50 up to about 0.98 µM;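 note: inhibitors leave more ATP so luminescence rises with inhibition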); settings: recombinant PfCDPK1, Kinase-Glo ATP depletion luminescence
# Chain of Calcium-dependent protein kinase 1 (Plasmodium falciparum (isolate 3D7)) (P62344 whole entry, looked up): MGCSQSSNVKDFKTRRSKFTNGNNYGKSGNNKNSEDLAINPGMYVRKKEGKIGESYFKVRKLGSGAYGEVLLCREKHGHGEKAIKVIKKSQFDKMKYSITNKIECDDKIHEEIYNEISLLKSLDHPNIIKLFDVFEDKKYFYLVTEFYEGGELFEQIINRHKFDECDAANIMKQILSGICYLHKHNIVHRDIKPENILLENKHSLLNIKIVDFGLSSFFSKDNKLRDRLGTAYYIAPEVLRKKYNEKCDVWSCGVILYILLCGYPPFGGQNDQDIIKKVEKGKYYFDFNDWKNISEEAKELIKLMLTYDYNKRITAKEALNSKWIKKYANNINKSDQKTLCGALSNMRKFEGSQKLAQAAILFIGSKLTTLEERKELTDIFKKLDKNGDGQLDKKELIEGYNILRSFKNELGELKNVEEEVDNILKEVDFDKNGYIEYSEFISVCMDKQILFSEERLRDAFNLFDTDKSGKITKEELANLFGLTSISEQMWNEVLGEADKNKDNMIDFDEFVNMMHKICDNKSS
# [6] = biological target: Plasmodium falciparum protein kinase 6 (PK6, PF3D7_1337100) (UniProt Q8IDW1); test: PfPK6 kinase inhibitors, biochemical, TCAMS library (AID 1159586); settings: recombinant PfPK6, Kinase-Glo ATP depletion luminescence
# Chain of Plasmodium falciparum protein kinase 6 (PK6, PF3D7_1337100) (Q8IDW1 1-305): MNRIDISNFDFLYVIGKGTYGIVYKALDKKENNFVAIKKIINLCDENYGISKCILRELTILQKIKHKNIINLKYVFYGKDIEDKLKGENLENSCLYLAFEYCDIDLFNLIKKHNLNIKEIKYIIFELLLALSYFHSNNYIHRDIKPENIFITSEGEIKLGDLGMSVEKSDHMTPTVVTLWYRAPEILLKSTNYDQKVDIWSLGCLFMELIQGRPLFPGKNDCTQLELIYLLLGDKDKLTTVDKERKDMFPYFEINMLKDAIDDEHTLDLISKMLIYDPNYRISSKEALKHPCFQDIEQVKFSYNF
# [7] = biological target: Protein kinase 7 (PK7), Plasmodium falciparum 3D7 (PF3D7_0213400) (UniProt Q7YTF7); test: inhibition of Plasmodium PK7 catalytic activity – biochemical, TCAMS antimalarial set, Kinase-Glo luminescence (AID 1159587); settings: recombinant PfPK7, Kinase-Glo ATP depletion luminescence
# Chain of Protein kinase 7 (PK7), Plasmodium falciparum 3D7 (PF3D7_0213400) (Q7YTF7 1-343): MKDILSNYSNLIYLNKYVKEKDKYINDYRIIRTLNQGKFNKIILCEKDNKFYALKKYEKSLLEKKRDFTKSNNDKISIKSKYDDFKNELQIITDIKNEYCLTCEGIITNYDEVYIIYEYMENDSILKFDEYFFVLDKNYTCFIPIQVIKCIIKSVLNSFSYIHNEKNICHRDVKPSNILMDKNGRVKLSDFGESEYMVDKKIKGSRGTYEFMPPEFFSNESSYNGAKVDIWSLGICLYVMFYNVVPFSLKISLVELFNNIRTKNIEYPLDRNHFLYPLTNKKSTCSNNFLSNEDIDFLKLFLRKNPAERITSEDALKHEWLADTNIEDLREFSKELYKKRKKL
# [8] = biological target: Calcium-dependent protein kinase 4 (Plasmodium falciparum (isolate 3D7)) (UniProt Q8IBS5); test: PfCDPK4 kinase inhibitors, biochemical, TCAMS library (AID 1159588; cut-off not given, nearly all actives have IC50 up to about 0.91 µM); settings: recombinant PfCDPK4, Kinase-Glo ATP depletion luminescence
# Chain of Calcium-dependent protein kinase 4 (Plasmodium falciparum (isolate 3D7)) (Q8IBS5 whole entry, looked up): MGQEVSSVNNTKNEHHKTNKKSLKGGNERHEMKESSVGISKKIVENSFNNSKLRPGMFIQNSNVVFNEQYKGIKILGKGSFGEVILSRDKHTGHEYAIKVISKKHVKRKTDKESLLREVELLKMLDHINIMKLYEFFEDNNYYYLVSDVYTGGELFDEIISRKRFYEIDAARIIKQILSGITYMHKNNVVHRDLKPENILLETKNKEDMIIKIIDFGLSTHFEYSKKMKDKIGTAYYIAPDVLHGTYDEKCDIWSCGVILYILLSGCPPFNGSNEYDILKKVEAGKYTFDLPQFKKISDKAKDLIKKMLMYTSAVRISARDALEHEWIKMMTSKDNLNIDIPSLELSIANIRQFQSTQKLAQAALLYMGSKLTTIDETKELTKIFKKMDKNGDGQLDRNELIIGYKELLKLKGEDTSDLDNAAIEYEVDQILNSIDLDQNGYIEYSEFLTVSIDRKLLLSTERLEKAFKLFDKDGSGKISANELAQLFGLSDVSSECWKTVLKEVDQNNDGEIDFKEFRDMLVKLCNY
Structure (SMILES),growth inhibition [1],inhibition [2],inhibition [3] [%],growth inhibition [4],outcome [5],outcome [6],outcome [7],outcome [8]
O=C(Nc1cccc(N2CCC(NCCCc3ccncc3)CC2)c1)c1cccc(C(F)(F)F)c1,50% (active),11%,4,96% (active),inactive,inactive,inactive,inactive
CC(C)(C)Oc1ccc(CC2NC3(C(=O)N(Cc4ccc(C(C)(C)C)cc4)c4ccccc43)C3C(=O)N(c4ccc(Br)cc4)C(=O)C23)cc1 (stereo not given),94% (active),24%,0,94% (active),inactive,inactive,inactive,inactive
O=C(c1cc(-c2cccs2)[nH]n1)N1CCN(S(=O)(=O)c2ccc(Br)cc2)CC1,95% (active),-6%,3,93% (active),inactive,inactive,inactive,inactive
CCC[C@@H]([C@@H](CC1CCCCC1)C(=O)N[C@@H](CCOC(=O)NCC)C(=O)Nc1nccs1)N(O)C=O,79% (active),-13%,-7,101% (active),inactive,inactive,inactive,inactive
O=C(CCN1C(=O)c2ccccc2C1=O)N1CCN(CC=Cc2ccccc2)CC1,3%,10%,-1,87% (active),inactive,inactive,inactive,inactive
COc1ccccc1/C=C/C(=O)N(C)C1CCN(CCCCCNC(=O)/C=C/c2ccc(Cl)c(Cl)c2)C1 (stereo not given),14%,10%,-14,94% (active),inactive,inactive,inactive,inactive
CCC(=O)c1cc(C(=O)NCCc2cccc(OC)c2)ccc1OC,12%,-7%,-2,83% (active),inactive,inactive,inactive,inactive
Cc1nc(-c2cccc(NC(C)C(=O)Nc3cc(C(F)(F)F)ccc3N3CCOCC3)c2)cs1 (stereo not given),97% (active),3%,-2,82% (active),inactive,inactive,inactive,inactive
CCCNC(=O)C1Cc2c([nH]c3cc(Br)ccc23)C2(CCN(CCc3ccccc3)CC2)N1 (stereo not given),26%,15%,-1,92% (active),inactive,inactive,inactive,inactive
CS(=O)(=O)Cc1ccc(Nc2nccc(NC3CCN(c4nccc(C(F)(F)F)n4)CC3)n2)cc1,23%,34%,-3,88% (active),inactive,inactive,inactive,inactive
COc1cccc(-c2ccc3c(-c4cccc(S(C)(=O)=O)c4)cnc(N)c3c2)c1,21%,45%,-6,96% (active),inactive,inactive,inactive,inactive
c1ccc(Cn2nnnc2-c2cccc(Nc3ccnc4cc(-c5nccs5)ccc34)c2)cc1,46%,51% (active),-4,87% (active),inactive,inactive,inactive,inactive
O=c1cc(NCCCNCc2[nH]c3cc(Cl)cc(Cl)c3c2Cn2cccn2)[nH]c2ccccc12,2%,5%,1,86% (active),inactive,inactive,inactive,inactive
CC(C)C(C(=O)Nc1ccc2c(c1)OCO2)c1ccc(Cl)cc1 (stereo not given),89% (active),25%,-7,98% (active),inactive,inactive,inactive,inactive
Cc1ccc(CNC(=O)c2ccc(CN3CCCN(Cc4ccsc4)CC3)cc2)cc1,-1%,16%,5,93% (active),inactive,inactive,inactive,inactive
Cc1ccc(-n2cc(CNCCCn3ccnc3)c(-c3cccc(C)c3)n2)cc1,36%,9%,-2,99% (active),inactive,inactive,inactive,inactive
CS(=O)(=O)CCOCc1ccc(-c2ccc3ncnc(Nc4ccc(OCc5cccc(F)c5)c(Cl)c4)c3c2)o1,43%,1%,5,96% (active),inactive,inactive,inactive,inactive
CCN(CCCN1CCCCC1)c1cc(C)nc(Nc2ccc(C)c(Br)c2)n1,98% (active),42%,-8,102% (active),inactive,inactive,inactive,inactive
COc1ccc(CNCC2CCC(CNCCc3ccccc3)CC2)cc1Cl (stereo not given),29%,23%,-2,100% (active),inactive,inactive,inactive,inactive
Cc1ccc(O)cc1Nc1ccnc2cc(-c3ccccc3)ccc12,99% (active),45%,-2,100% (active),inactive,inactive,inactive,inactive

Structure (SMILES),growth inhibition [1],inhibition [2],inhibition [3] [%],growth inhibition [4],outcome [5],outcome [6],outcome [7],outcome [8]
COc1ccc2nccc([C@@H](O)CN3CCC(NC(=O)c4cc5ccccc5[nH]4)CC3)c2c1,55% (active),19%,-3,96% (active),inactive,inactive,inactive,inactive
COc1ccccc1CCNc1nc(C)cc(N[C@@H](Cc2ccccc2)C(=O)NCc2cccs2)n1,73% (active),18%,1,100% (active),inactive,inactive,inactive,inactive
CCCCCCCC(=O)N[C@@H](Cc1ccccc1)C(=O)N[C@H](C(=O)O)C(C)C (Octanoyl-Phe-Val-OH),-7%,-8%,2,89% (active),inactive,inactive,inactive,inactive
COc1cccc(C(=O)Nc2sc3c(c2C(N)=O)CCCC3)c1OC,8%,6%,-2,99% (active),inactive,inactive,inactive,inactive
CCN(CC)c1ccc2nc(N)nc(N)c2c1Cl,1%,62% (active),-5,92% (active),inactive,inactive,inactive,inactive
CCCOc1ccc(C(=O)Nc2nonc2-c2ccc(OC)c(OC)c2)cc1,97% (active),-9%,5,99% (active),inactive,inactive,inactive,inactive
CN1CCN(Cc2ccc(-c3cccc(-c4nc5ccccc5[nH]4)c3)cc2)CC1,6%,21%,3,93% (active),inactive,inactive,inactive,inactive
CC(=O)Nc1ccc(CN2CCc3ccc(NS(=O)(=O)c4cccc(OCc5ccc(Cl)cc5)c4)cc3CC2)s1,7%,23%,-3,93% (active),inactive,inactive,inactive,inactive
N#Cc1ccc(-c2ccc3nc(N4CCCN(C5CCC5)CC4)ccc3c2)cc1,14%,36%,-2,96% (active),inactive,inactive,inactive,inactive
C[C@@H](CC1CCCCC1)NCc1cccc(NS(=O)(=O)c2ccc(O)c(-c3ccno3)c2)c1,4%,-2%,-6,88% (active),inactive,inactive,inactive,inactive
COc1ccc(-c2cccc(NC(=O)c3ccc(Cl)cc3)c2)cc1CN1CCNCC1,22%,52% (active),-3,96% (active),inactive,inactive,inactive,inactive
Nc1c2c(nc3ccc(C(=O)Nc4ccc(Br)cc4)cc13)CCCC2,99% (active),40%,1,102% (active),inactive,inactive,inactive,inactive
CCc1cn2c3c(cc(C(=O)N[C@@H](Cc4ccccc4)[C@H](O)CNCC(C)C)cc13)N(C)S(=O)(=O)CC2,99% (active),-1%,-6,98% (active),inactive,inactive,inactive,inactive
COc1cc(NC(=O)c2cc([N+](=O)[O-])ccc2NC(=O)CNC2CCCC(C)C2C)cc(OC)c1 (stereo not given),80% (active),21%,4,97% (active),inactive,inactive,inactive,inactive
Nc1cc(-c2ccc(Br)cc2O)nc2ccccc12,50% (active),23%,0,100% (active),inactive,inactive,inactive,inactive
Cc1ccc(C(=O)Nc2ccc(-c3nc4ccccc4[nH]3)cc2)cc1S(=O)(=O)N1CCOCC1,16%,56% (active),4,90% (active),inactive,inactive,inactive,inactive
O=S(=O)(NC1CCN(c2ccnc3cc(Cl)ccc23)C1)c1cccs1 (stereo not given),76% (active),6%,-4,102% (active),inactive,inactive,inactive,inactive
CC(O)C1CCCCN1C(=O)c1cccc(-c2cccc(-c3nc4ccc(C(F)(F)F)cc4[nH]3)c2)c1 (stereo not given),100% (active),32%,-5,100% (active),inactive,inactive,inactive,inactive
O=C(NCCN1CCOCC1)c1ccc(O)c(-c2cccc(C(F)(F)F)c2)c1,48%,-1%,3,95% (active),inactive,inactive,inactive,inactive
Cc1ccccc1C1CCN(c2ncc(C(=O)NC3CC3)cc2Cl)CC1,96% (active),22%,-1,96% (active),inactive,inactive,inactive,inactive
